Measurements from article PMC5869772, “Quantitative profiling of BATF family proteins/JUNB/IRF hetero-trimers using Spec-seq”.

How the values were obtained:
Assay in all cases: Spec-seq (EMSA and sequencing of bound and unbound bands); 100 nM BATFx-JUNB, 1 uM dsDNA library, 50 mM K acetate, 20 mM Tris-acetate, 10 mM Mg acetate, 100 ug/ml BSA, pH 7.9, 10% glycerol, 30 min on ice; native 9% PAGE at 4 C; low values mean tight binding
Conditions in all cases: protein: recombinant;recombinant; tags: N-terminal mCherry-TEV, cleaved off;C-terminal 6His; copies: 1;1; dsDNA, one strand shown
BATF;JUNB = target: T1, BATF;JUNB (human;human, UniProt Q16520;P17275 1-125;148-347, |)
T1 sequence 1: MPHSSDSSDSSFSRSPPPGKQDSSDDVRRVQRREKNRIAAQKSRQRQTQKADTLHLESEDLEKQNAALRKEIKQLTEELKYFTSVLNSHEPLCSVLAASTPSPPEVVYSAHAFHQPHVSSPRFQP
T1 sequence 2: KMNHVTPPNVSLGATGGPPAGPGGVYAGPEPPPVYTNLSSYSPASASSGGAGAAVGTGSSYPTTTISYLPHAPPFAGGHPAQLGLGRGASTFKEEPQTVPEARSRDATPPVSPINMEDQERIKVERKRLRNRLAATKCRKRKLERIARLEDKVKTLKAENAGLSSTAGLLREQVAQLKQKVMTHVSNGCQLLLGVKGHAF
Outline: (§1)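 The protein, at 100 nM, was incubated with 1 μM double-stranded degenerate DNA library for 30 min on ice in NEB Cutsmart buffer with 10% glycerol, then resolved by native 9% PAGE at 4 °C. Excised bound and unbound bands were PCR-barcoded and Illumina-sequenced, and each sequence's relative binding energy in kT is −ln of its bound/unbound read-count ratio.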

BATF2 (bZIP);JUNB = target: T2, BATF2 (bZIP);JUNB (human;human, UniProt Q8N1L9;P17275 1-142;148-347, |)
T2 sequence 1: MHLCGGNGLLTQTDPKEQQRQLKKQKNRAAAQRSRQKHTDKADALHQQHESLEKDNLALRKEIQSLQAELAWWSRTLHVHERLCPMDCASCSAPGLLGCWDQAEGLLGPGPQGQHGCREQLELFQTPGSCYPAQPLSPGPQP
T2 sequence 2: T1 sequence 2
Outline: as §1

BATF3;JUNB = target: T3, BATF3;JUNB (human;human, UniProt Q9NR55;P17275 1-127;148-347, |)
T3 sequence 1: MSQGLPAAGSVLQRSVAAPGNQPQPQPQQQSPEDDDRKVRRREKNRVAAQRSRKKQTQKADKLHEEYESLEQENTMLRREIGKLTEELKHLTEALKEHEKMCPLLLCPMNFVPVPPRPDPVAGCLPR
T3 sequence 2: T1 sequence 2
Outline: as §1

| Sequence | binding signal (BATF;JUNB) | binding signal (BATF2 (bZIP);JUNB) | binding signal (BATF3;JUNB) |
| --- | --- | --- | --- |
| GATAGTCTCATTTTCACCCCGTGAAACGAGTCATTTGTTCCATTACAGTATCTGT | -0.477 kT | 0.283 kT | -0.111 kT |
| GATAGTCTCATTTTCACCCCGTGAAATGAGTAATTTGTTCCATTACAGTATCTGT | -0.4 kT | 0.147 kT | -0.208 kT |
| GATAGTCTCATTTTCACCCCGTGAAAATGTGTCATTGTTCCATTACAGTATCTGT | -0.713 kT | -0.258 kT | -0.757 kT |
| GATAGTCTCATTTTCACCCCGTGAAATGACTCGGTTGTTCCATTACAGTATCTGT | -0.246 kT | 0.589 kT | 0.398 kT |
| GATAGTCTCATTTTCACCCCGTGAAATGACACAATTGTTCCATTACAGTATCTGT | 0.0803 kT | 0.413 kT | -0.063 kT |
| GATAGTCTCATTTTCACCCCGTGAAATGTCGTCATTGTTCCATTACAGTATCTGT | -0.357 kT | -0.113 kT | -0.976 kT |
| GATAGTCTCATTTTCACCCCGTGAAATGGCGTCATTGTTCCATTACAGTATCTGT | -0.631 kT | -0.0754 kT | -1.11 kT |
| GATAGTCTCATTTTCACCCCGTGAAATGAGTTATTTGTTCCATTACAGTATCTGT | 0.153 kT | 0.843 kT | 0.54 kT |
| GATAGTCTCATTTTCACCCCGTGAAATGCCTCATTTGTTCCATTACAGTATCTGT | 0.532 kT | 1.18 kT | 1.01 kT |
| GATAGTCTCATTTTCACCCCGTGAAATGAGCCAGTTGTTCCATTACAGTATCTGT | 0.487 kT | 1.33 kT | 1.1 kT |
| GATAGTCTCATTTTCACCCCGTGAAAGGACTCATTTGTTCCATTACAGTATCTGT | 0.219 kT | 0.9 kT | 0.665 kT |
| GATAGTCTCATTTTCACCCCGTGAAATGACTCTGTTGTTCCATTACAGTATCTGT | -0.0517 kT | 0.667 kT | 0.481 kT |
